Whole data set: some 1,600 compounds, median “Hit score” near 0.13, cut for the highest 2% near 0.46. The entries come from a sample that favours the highest values as a whole.
System: SARS-CoV-2
Test: Antiviral activity against SARS-CoV-2 (USA-WA1/2020 strain) measured by imaging in HRCE cells at MOI 0.4 after 96 hrs (reported as hit score from 0-1 for on-disease vs off-disease activity: scores >0.6 considered hits)
Format: functional, Homo sapiens

SMILES	Hit score
Sc1ncnc2nc[nH]c12 [MERCAPTOPURINE ANHYDROUS]	0.2212
Clc1ccc(C(OCCN2CCCCC2)c2ccccc2)cc1 (configuration not stated) [CLOPERASTINE]	0.5618
Nc1cccc2c(=O)[nH][nH]c(=O)c12.[Na+]	0.2367
C=CCOc1ccccc1OCC(O)CNC(C)C (configuration not stated) [OXPRENOLOL]	0.08363
O=C(Nc1cc(Cl)cc(Cl)c1O)c1c(O)c(Cl)cc(Cl)c1Cl [OXYCLOZANIDE]	0.1882
CC(C)(C)NC[C@H](O)COc1cccc2c1CCCC2=O [LEVOBUNOLOL]	0.1851
Cc1ccc(Cl)c(OCC(O)CNC(C)(C)C)c1 (configuration not stated) [BUPRANOLOL]	0.4669
O=C(O)c1ccc2c(c1)nc(Nc1cccc(Cl)c1)c1ccncc12 [SILMITASERTIB]	0.7608
Cc1ccc(NC(=O)c2ccc(CN3CCN(C)CC3)cc2)cc1Nc1nccc(-c2cccnc2)n1 [IMATINIB]	0.06765
CC(C)(C)NCC(O)COc1cccc2c1CCC(=O)N2 (configuration not stated) [CARTEOLOL]	0.1646
CCCN1CC(NS(=O)(=O)N(CC)CC)CC2Cc3c(O)cccc3CC21 (configuration not stated) [QUINAGOLIDE]	0.09123
O=C(O)c1cc2ccccc2c(Cc2c(O)c(C(=O)O)cc3ccccc23)c1O [PAMOIC ACID]	0.0734
CO/N=C(\C(=O)N[C@@H]1C(=O)N2C(C(=O)[O-])=C(C[n+]3cccc4c3CCC4)CS[C@H]12)c1csc(N)n1 [CEFPIROME]	0.1204
C[C@@H]1C[C@H]2[C@@H]3CCC4=CC(=O)C=C[C@]4(C)[C@@]3(F)[C@@H](O)C[C@]2(C)[C@@]1(O)C(=O)COP(=O)([O-])[O-].[Na+].[Na+] [DEXAMETHASONE SODIUM PHOSPHATE]	0.2627
CC[C@@H](CO)NC(=O)[C@@H]1C=C2c3cccc4[nH]cc(c34)C[C@H]2N(C)C1 [METHYLERGONOVINE]	0.219
C=CC(=O)Nc1cccc(Oc2nc(Nc3ccc(N4CCN(C)CC4)cc3)nc3ccsc23)c1 [OLMUTINIB]	0.2407
COc1ccccc1OC(=O)c1ccccc1OC(C)=O [GUACETISAL]	0.1414
CC(C)Cc1ccc(C(C)C(=O)OCc2ccccn2)cc1 (configuration not stated) [IBUPROFEN PICONOL]	0.1126
CC1(C)S[C@@H]2[C@H](NC(=O)[C@H](N)c3ccc(O)cc3)C(=O)N2[C@H]1C(=O)[O-].[Na+] [AMOXICILLIN SODIUM]	0.05468
Cc1c(Cl)c(C)[n+]([O-])c(Cl)c1-c1noc(-c2cc(O)c(O)c([N+](=O)[O-])c2)n1 [OPICAPONE]	-0.07412
CO[C@H]1C[C@@H]2CC[C@@H](C)[C@@](O)(O2)C(=O)C(=O)N2CCCC[C@H]2C(=O)O[C@H]([C@H](C)C[C@@H]2CC[C@H](n3cnnn3)[C@H](OC)C2)CC(=O)[C@H](C)/C=C(\C)[C@@H](O)[C@@H](OC)C(=O)[C@H](C)C[C@H](C)/C=C/C=C/C=C/1C [ZOTAROLIMUS]	0.6315
CC(C)NCC(O)COc1ccc(COCCOC(C)C)cc1 (configuration not stated) [BISOPROLOL]	0.1972

Source: ChEMBL document CHEMBL4303122, “Identification of potential treatments for COVID-19 through artificial intelligence-enabled phenomic analysis of human cells infected with SARS-CoV-2” (2020)
